Source: PubChem BioAssay AID875 (National Center for Advancing Translational Sciences (NCATS), 2007)
Among all 75,000 compounds or so, about 35 (0.05%) were called active. A call without a number means that no potency is given here. The call rests on the fitted dose curve; in most records, active means well fitted inhibition curve with a large enough effect; inconclusive means small, poorly fitted or top-dose-only effect; inactive means no such curve, though single readings can be large or run the other way. For the sample, actives were picked, then their nearest neighbours and some compounds at random.

biological target: Breast cancer type 1 susceptibility protein (Homo sapiens) (UniProt P38398); assay: qHTS Assay for Inhibitors of BRCT-Phosphoprotein Interaction (Green Fluorophore); settings: BRCA1 BRCT-phosphopeptide binding, green fluorescence polarization; series mostly up to 76.9 µM
Sequence (P38398 whole entry, looked up): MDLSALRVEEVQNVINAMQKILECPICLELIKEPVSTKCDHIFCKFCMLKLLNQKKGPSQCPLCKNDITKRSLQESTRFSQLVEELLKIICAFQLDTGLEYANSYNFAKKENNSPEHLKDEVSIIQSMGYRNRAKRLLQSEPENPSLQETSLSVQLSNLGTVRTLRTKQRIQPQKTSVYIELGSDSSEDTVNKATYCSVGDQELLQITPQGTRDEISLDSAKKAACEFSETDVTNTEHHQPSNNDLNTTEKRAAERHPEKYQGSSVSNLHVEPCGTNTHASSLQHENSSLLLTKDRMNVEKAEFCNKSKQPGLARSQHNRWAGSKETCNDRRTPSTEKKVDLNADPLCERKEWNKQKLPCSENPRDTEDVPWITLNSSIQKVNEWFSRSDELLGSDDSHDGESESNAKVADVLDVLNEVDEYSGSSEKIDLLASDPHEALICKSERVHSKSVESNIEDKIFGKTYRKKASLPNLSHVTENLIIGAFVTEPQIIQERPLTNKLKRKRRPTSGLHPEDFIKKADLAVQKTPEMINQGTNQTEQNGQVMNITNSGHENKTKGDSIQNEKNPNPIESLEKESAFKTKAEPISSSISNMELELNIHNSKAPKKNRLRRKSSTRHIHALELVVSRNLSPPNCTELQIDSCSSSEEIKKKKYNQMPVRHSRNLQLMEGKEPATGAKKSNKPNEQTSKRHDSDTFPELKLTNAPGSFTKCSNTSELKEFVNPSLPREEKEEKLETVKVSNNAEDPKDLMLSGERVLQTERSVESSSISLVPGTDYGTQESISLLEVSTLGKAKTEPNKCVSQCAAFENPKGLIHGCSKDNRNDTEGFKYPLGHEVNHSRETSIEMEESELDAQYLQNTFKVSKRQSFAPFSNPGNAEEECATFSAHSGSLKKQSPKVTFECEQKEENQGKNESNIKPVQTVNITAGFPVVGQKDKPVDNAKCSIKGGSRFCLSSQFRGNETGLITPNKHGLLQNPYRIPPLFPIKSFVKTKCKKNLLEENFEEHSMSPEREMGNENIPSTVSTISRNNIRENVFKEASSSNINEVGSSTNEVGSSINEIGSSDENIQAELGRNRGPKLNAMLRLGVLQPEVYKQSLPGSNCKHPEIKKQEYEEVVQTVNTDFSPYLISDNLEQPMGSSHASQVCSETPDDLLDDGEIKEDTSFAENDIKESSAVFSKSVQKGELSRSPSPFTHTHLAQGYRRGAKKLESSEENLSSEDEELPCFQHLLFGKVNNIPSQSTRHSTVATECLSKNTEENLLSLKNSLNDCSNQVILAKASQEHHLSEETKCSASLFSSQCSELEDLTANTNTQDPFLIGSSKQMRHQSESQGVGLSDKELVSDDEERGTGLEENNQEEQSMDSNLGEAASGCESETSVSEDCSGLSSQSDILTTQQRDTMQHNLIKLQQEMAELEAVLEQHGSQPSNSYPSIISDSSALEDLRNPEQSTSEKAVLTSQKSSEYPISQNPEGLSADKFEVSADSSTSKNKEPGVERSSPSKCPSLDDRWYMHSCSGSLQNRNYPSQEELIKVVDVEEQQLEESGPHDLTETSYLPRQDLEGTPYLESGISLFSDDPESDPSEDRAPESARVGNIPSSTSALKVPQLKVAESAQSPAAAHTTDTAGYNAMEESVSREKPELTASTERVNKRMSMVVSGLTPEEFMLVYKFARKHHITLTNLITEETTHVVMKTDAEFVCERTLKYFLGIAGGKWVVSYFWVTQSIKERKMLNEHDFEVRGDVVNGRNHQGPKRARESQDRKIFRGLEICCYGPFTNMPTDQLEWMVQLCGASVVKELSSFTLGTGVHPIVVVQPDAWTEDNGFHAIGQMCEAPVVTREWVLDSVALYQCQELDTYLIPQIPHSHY
Description: NIH Molecular Libraries Screening Centers Network [MLSCN]
NIH Chemical Genomics Center [NCGC]
PI Name: Natarajan, Amarnath; University of Texas
A complex of BRCT (C-terminal portion of BRCA1, MW ~35 kDa, His-tagged) and fluorescently labeled pBACH1 phosphorylated 10 aa peptide fragment of BACH1, a helicase implicated in DNA repair, is incubated with library members. Inhibitors of BRCT-pBACH1 binding are detected by a decrease in the fluorescence polarization (FP) of the fluorophore. In order to minimize the effect of fluorescence artifacts and to increase the overall robustness of the screen, the compound library members were incubated in separate reactions with fluorescein labeled probe-protein complexes. Protein and labeled probes were supplied by Dr. Amarnath Natarajan, Department of Pharmacology and Toxicology, University of Texas Medical Branch Galveston, TX.
Assay Buffer: 16mM Na2HPO4, 4 mM NaH2PO4, 150 mM NaCl, 1 mM EDTA, 1 mM DTT, 0.02% NaN3, and 0.01% Tween 20 at pH 7.3.
100 nM labeled decapeptide/250 nM protein in columns 1, 2, 5 - 48. Titration of unlabeled decapeptide control (from 10 mM, then 1:2 dilution in duplicate) pin-transferred to column 2, rows 1 to 16. Column 1 is neutral.
Three uL of reagents were dispensed to 1536-well Greiner black solid-bottom plates. Compounds and controls (23 nL) were transferred
via Kalypsys PinTool. The plates were incubated for 12 min at room temperature, and then read on ViewLux (Perkin-Elmer) High throughput CCD imager using FITC for the fluorescein-labeled decapeptide probe polarization filter sets. During dispense, reagent bottles were kept submerged into 4 deg C water bath and all liquid lines were covered with aluminum foil to minimize probe and protein degradation. All screening operations were performed on a Kalypsys robotic system (Kalypsys, Inc., San Diego, CA) containing one RX-130 and two RX-90 anthropomorphic robotic arms. The timing and order of assay plates passing through the screening system were adjusted such that each compound library plate was assayed against the fluorescein- and rhodamine-labeled assay systems at immediately adjacent time points.
Potency means the concentration at half of the fitted maximal effect.

Structure (SMILES) | activity change, negative = inhibition | Potency
COc1ccc(C2C3=C(CC(C)(C)CC3=O)Oc3ncn4nc(-c5cccnc5)nc4c32)cc1OC (configuration not stated) | inactive | 
CCc1c(C)nc(N)n2c(SCC(=O)N3CCN(c4ccccc4)CC3)nnc12 | inactive | 
O=C(Nc1ccc(S(=O)(=O)N2CCCC2)cc1Cl)C1=COCCO1 | inactive | 
CCC/C(O)=C1\C(=O)CC(C)(C)CC1=Nc1ccccc1OC | inactive | 
O=C(NCc1ccc(Cl)cc1)c1cc2c(nc3sccn32)s1 | inactive | 
Cc1occc1C(=O)Nc1cccc(Cn2cccn2)c1 | inactive | 
Cc1cc2nc3c(=O)[nH]c(=O)nc-3n(C[C@H](O)[C@H](O)[C@H](O)CO)c2cc1C |  | 7.94 µM (active)
CCOC(=O)C(C)Oc1cccc2c(=O)n(CC(=O)N3CCc4ccccc43)ccc12 (configuration not stated) | inactive | 
Cc1ccc(-c2noc(-c3ccccc3C(=O)NCC3CCCO3)n2)cc1 (configuration not stated) | inactive | 
COCc1[nH]nc2c1C(C1C=CCCC1)C(C#N)=C(N)O2 (configuration not stated) | inactive | 
Cc1cc(C)cc(OCc2nnc(SCC(=O)OC3CCCCC3)o2)c1 | inactive | 
CCOc1ccc(Cn2nnc(C(=O)NCc3ccccc3)c2N)cc1 | inactive | 
Cc1sc2c(c1C)c(=O)n(-c1ccccc1)c1nncn21 | inactive | 
Cc1ccc(S(=O)(=O)NC(=O)NN2C[C@H]3CCC[C@@H]3C2)cc1 | inactive | 
N#Cc1c(NC(=O)CSc2nc3ccccc3c(=O)n2Cc2ccco2)sc2c1CCCC2 | inactive | 
COc1ncc2nc(-c3ccc(Cl)cc3)c(=O)n(-c3ccccc3)c2n1 | inactive | 
c1ccc(-c2noc(-c3cccs3)n2)nc1 | inactive | 
COC(=O)[C@@H]1C[C@@]2(O)[C@H](O)[C@H](O)[C@H](O)C[C@H]2N1Cc1ccc(C(C)(C)C)cc1 | inactive | 
CC(C(=O)Nc1ccccc1-c1ccccc1)N1CCOCC1 (configuration not stated) | inactive | 
Cc1c(C(=O)CN2CCOCC2)[nH]c2ccccc12 | inactive | 
CCOc1ccc(C2C(C(=O)O)c3ccccc3C(=O)N2CCN2CCOCC2)cc1 (configuration not stated) | inactive | 
Cc1n[nH]c(C)c1S(=O)(=O)N1CCCC(C(=O)NCC2COc3ccccc3O2)C1 (configuration not stated) | inactive | 
Cc1cn(COC/C=C/c2ccccc2)c(=O)[nH]c1=O | inactive | 

Structure (SMILES) | activity change, negative = inhibition | Potency
O=C1NC(c2ccncc2)Nc2sc3c(c21)CCCC3 (configuration not stated) | inactive | 
C/C(O)=C\c1nc(=O)c2c(C)cc(C)nc2n1-c1ccccc1 | inactive | 
COc1ccc(NC(=O)CSc2nnc(-c3cccs3)n2Cc2ccco2)cc1OC | inactive | 
O=C(CN1CCN(C(=O)c2ccco2)CC1)Nc1ccc(Cl)c(C(F)(F)F)c1 | inactive | 
Nc1ccc2c3c(cccc13)C(=O)NC2=O |  | 12.6 µM (active)
COc1ccc(Cl)cc1S(=O)(=O)N1CCN(CC(=O)C(C)(C)C)CC1 | inactive | 
CCOc1cc(S(=O)(=O)NCc2ccc3c(c2)OCO3)ccc1F | inactive | 
COc1ccccc1-c1nc(NCc2cccs2)c2ccccc2n1 | inactive | 
O=C1c2ccccc2S(=O)(=O)N1CC(O)Cn1c2ccccc2c2ccccc21 (configuration not stated) | inactive | 
CN(C)/C=N/c1cc(=O)n(C)c(=O)n1CC1CC1 | inactive | 
COc1ccc(OC)c(CN2C(=O)CCC2(C)C(=O)NC2CCCCCC2)c1 (configuration not stated) | inactive | 
CCOC(=O)/C=c1\s/c(=C\c2ccccc2OC)c(=O)n1CC(=O)N1CCOCC1 | inactive | 
Cc1csc(-c2nc3ccccc3n2C)n1 | inactive | 
CC1CN(C(=O)CN2C(=O)NC(C)(c3ccccc3)C2=O)CC(C)O1 (configuration not stated) | inactive | 
Cc1ccc2nc(NC3=NCN(CCc4ccccc4)CN3)nc(C)c2c1 | inactive | 
CN1CCc2nc(-c3ccccc3)c(-c3ccccc3)cc2C1 | -0.939% [at 15.4 µM] (inactive) | 
COc1ccc(S(=O)(=O)NC(CC(=O)NCc2ccccc2OC)c2ccco2)cc1 (configuration not stated) | inactive | 
Cc1cccc2c3c(ccc12)C1=C(C(=O)C3=O)C(C)CO1 (configuration not stated) | inactive | 
O=C(O)[C@H](CCc1ccccn1)c1ccccc1 | 0.305% [at 15.4 µM] (inactive) | 
Cc1cc(NCc2ccco2)n2c(nc3ccccc32)c1C#N | inactive | 
O=C(c1cc(C(F)(F)F)cc(C(F)(F)F)c1)N1CCC2(CCCN(Cc3ccncc3)C2)CC1 | inactive | 
Cc1cc(C)c(S(=O)(=O)NCCCN2CCOCC2)cc1Br | inactive | 
CCCn1c(=O)c2[nH]c(C3CCCC3)nc2n(CCC)c1=O | inactive | 

Structure (SMILES) | activity change, negative = inhibition | Potency
Cc1cc(C)c(C#N)c(SCS(=O)c2ccc(C(C)(C)C)cc2)n1 (configuration not stated) | inactive | 
OCc1n[nH]c(CO)n1 | inactive | 
O=c1c2c(nc3n1CCCCC3)sc1c(O)cccc12 | inactive | 
O=c1[nH]nc(CSCc2ccccc2Cl)[nH]1 | inactive | 
CC(C)n1c(C(O)c2ccccc2)nc2ccccc21 (configuration not stated) | inactive | 
CCN1C(=O)c2cccc3c(N)ccc1c23 | inactive | 
COC(=O)[C@@H]1C[C@H]2CC[C@H](O)C[C@H]2N1Cc1ccc(N2CCN(C)CC2)cc1 | inactive | 
O=C(NCC12CC3CC(C1)CC(CNC(=O)N1CCCC1)(C3)C2)N1CCCC1 | inactive | 
Cc1ccc(N(C(=O)CC2NC(=O)NC2=O)C2(C(=O)NC3CCCC3)CCCCC2)cc1 (configuration not stated) | inactive | 
COc1ccc(-c2nc3cnc(OC)nc3n(Cc3ccc(F)cc3)c2=O)cc1 | inactive | 
COC(=O)[C@@H]1C[C@@]2(O)[C@@H](O)[C@@H](O)[C@@H](O)C[C@H]2N1Cc1ccc(C)s1 | inactive | 
CS(=O)(=O)c1ccc2nc(NC(=O)C3C4C=CC(C4)C3C(=O)O)sc2c1 (configuration not stated) | inactive | 
CC1(C)Cc2cccc(OCC(=O)Nc3nccs3)c2O1 | inactive | 
OCCCN1c2ccccc2Nc2nnc(-c3ccccc3)cc21 | inactive | 
O=C(NC1CCCC1)c1ccc(Br)s1 | inactive | 
O=C(NCCCN1CCOCC1)c1cc(-c2ccc(Cl)cc2)on1 | inactive | 
Cc1ccc(S(=O)(=O)C(C#N)c2nc3ccccc3nc2N2CCCC2)cc1C (configuration not stated) | inactive | 
Cc1nc(C)c(C(=O)Nc2cccc(C)c2C)o1 | inactive | 
CC1CCCCC1NC(=O)CSc1nnc(N)s1 (configuration not stated) | inactive | 
Cc1cnc(CNc2cc(-c3c(C)noc3C)ncn2)cn1 | inactive | 
COC(=O)c1cc(NC(=O)CN2CCC(C(N)=O)(N3CCCCC3)CC2)cc(C(=O)OC)c1 | inactive | 
